# Assay outcomes deposited in PubChem BioAssay by Broad Institute.
# GSIS activator: GLuc luminescence reporter in INS-1E cells, primary screen for activators of glucose-dependent secretion of insulin; activation, % at 16.6 µM; AID 743287; INS-1E GLuc reporter insulin secretion, 2-3 h; hit rate 0.61% among 370,000;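 active = lowest replicate activation of at least 40%, so every replicate reaches that level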
# PAX8 inh HTS: lowers PAX8-driven luciferase in RMG-I cells | RMG-I TPO-luciferase reporter, SteadyGlo, 24 h | inhibition, % at 12.6 µM | hit rate 1.2% among 360,000 | AID 652154;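 active = mean replicate inhibition at least 60% with every replicate also reaching 60%; inconclusive = only one of the two criteria is met; inactive = mean below 60% and not all replicates reaching 60%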;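 also: luciferase light reporting Pax8 driven TPO promoter activity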
# C2C12 statin: suppressors of simvastatin-induced myotoxicity in C2C12 myotubes; ATP luminescence, 48 h; scaled: DMSO 0, geranylgeraniol control 100; rescue of ATP level, % at 7.49 µM; hit rate 0.78% among 330,000;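 active = mean ATP rescue above about 67%, or every replicate alone reaching that limit, limit read from the data, passing the limit was not always enough; inconclusive = no clear call, values can overlap the other calls; inactive = mean under the limit and some replicate under it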;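 also: myotubes were challenged with 10 µM simvastatin during compound exposure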
# miR-122 sensor: inhibitors of miR-122 in Huh7 cells; Huh7 miR-122 Renilla luciferase sensor, 48 h; neutral wells = 0, positive control = 100; activation (reporter increase), % at 12.5 µM; hit rate 0.3% among 340,000; AID 602342;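 active = mean replicate activation score at least 90 and every replicate individually at or above 90; inconclusive = only one of the two criteria met; inactive = neither criterion met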;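 also: higher luciferase means less miR-122 activity so hits act as miR-122 inhibitors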
# EWS-Fli block: inhibitors of EWS/Fli oncoprotein transcriptional activity | AID 651661 | inhibition, % at 12.6 µM | hit rate 0.67% among 350,000 | A673 NR0B1-luciferase reporter, viability-normalised;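 active = mean inhibition of at least 50% after viability correction, with every replicate also passing that limit; inconclusive = mean reaches 50% but only one of two replicates passes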;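 also: firefly luciferase signal divided by Alamar Blue viability fluorescence both relative to DMSO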
# HIV Env fusion: inhibitors of HIV Env-mediated cell fusion. HeLa-JRFL Env/CEM21 cell fusion, luciferase. inhibition, % at 12.3 µM. hit rate 1.1% among 360,000. AID 651610;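 active = mean replicate inhibition score of at least 50 and every replicate individually at or above 50; inconclusive = only one of the two criteria met; inactive = mean below 50 and not all replicates reaching 50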
# A number is an active result; n = inactive; u = inconclusive; x = no result shown; ! = not confirmed by another sample; [ ] = remark or other dose. A selection: hits, their analogues and other compounds. The true share with any hit is near 3.1%.
SMILES,GSIS activator,PAX8 inh HTS,C2C12 statin,miR-122 sensor,EWS-Fli block,HIV Env fusion
CN1C(=O)c2cc(NC(=O)c3ccccc3Cl)ccc2OC[C@H]2O[C@@H](CC(=O)O)CC[C@@H]21,x,n,n,n,n,x
O=[N+]([O-])c1ccccc1Nc1c2ccccc2nc2ccccc12,n,n,n,n,n,62
COc1cccc(C#Cc2ccc3c(c2)[C@H]2[C@H](CCN2S(=O)(=O)c2ccccc2)[C@H](CO)N3)c1,n,n,n,n,n,x
CC1=CC(C)(C)N2C(=O)C3(NCCc4c3[nH]c3ccccc43)c3cc(C)cc1c32 (stereo not drawn),n,88.2,x,x,n,n
C[C@@H]1CCCCO[C@@H](CN(C)Cc2ccccc2)[C@H](C)CN([C@H](C)CO)C(=O)c2cc(NC(=O)Nc3ccc(C(F)(F)F)cc3)ccc2O1,n,112,x,n,n,n
CC(=O)CCc1ccccc1,n,x,n,n,n,x
Cc1ccc(S(=O)(=O)Nc2ccc3c(c2)C(=O)N([C@H](C)CO)C[C@@H](C)[C@@H](CN(C)C(=O)c2ccccc2)OCCCC[C@H](C)O3)cc1,n,n,x,n,n,n
Cc1ccc(S(=O)(=O)Nc2ccc3c(c2)C(=O)N([C@H](C)CO)C[C@H](C)[C@@H](CN(C)S(=O)(=O)c2cccs2)OCCCC[C@H](C)O3)cc1,n,77.2,x,n,n,n
COc1cc(C(=O)Nc2cccc3ncccc23)cc(OC)c1OC,x,x,92,n,x,x
Cc1cc(-c2ccc(S(=O)(=O)N3CCN(C)CC3)s2)on1,43,n,n,n,n,n
Clc1ccc(OCCN2CCN(c3ncnc4sccc34)CC2)cc1,x,x,n,n,x,99
Cc1ccc(N=C2N=C(N)c3ccccc32)c(C)c1,x,x,n,n,x,x
COc1ccc(C2=NS(=O)(=O)N(C)C(C(=O)N3CCCCC3C)=C2)cc1 (stereo not drawn),n,n,n,x,n,60.1
CCN(CC)CCNCc1ccc(Br)cc1OCC(=O)NCc1ccccc1,62.3,n,n,n,n,n
C[C@@H]1CCCCO[C@H](CN(C)C(=O)Nc2ccccc2)[C@@H](C)CN([C@H](C)CO)C(=O)c2cc(NC(=O)Nc3ccc(C(F)(F)F)cc3)ccc2O1,n,n,x,x,n,x
CC(=O)N1[C@@H]2c3ccc(C4=CCCC4)c(=O)n3C[C@H]1[C@H](CO)[C@H]2C(=O)N[C@H](C)c1ccccc1,n,x,n,n,n,x
CCC(=O)N1CC[C@@H]2[C@@H](CO)Nc3ccc(-c4ccc(C(=O)N(C)C)cc4)cc3[C@@H]21,n,n,n,n,n,x
C[C@H]1CN([C@@H](C)CO)C(=O)Cc2cc(NC(=O)Nc3ccc4c(c3)OCO4)ccc2O[C@@H]1CN(C)CC1CC1,n,n,n,n,n,n
Cc1ccccc1NS(=O)(=O)c1cc(OCC(N)=O)c(C)cc1Cl,n,n,n,n,n,n
C[C@@H]1CN([C@H](C)CO)C(=O)c2cc(NC(=O)CCC(F)(F)F)ccc2O[C@@H]1CN(C)Cc1ccc(Oc2ccccc2)cc1,n,x,x,n,n,n
COc1ccc(CNc2nc3c(c(=O)n(Cc4ccc(F)cc4)c(=O)n3C)n2C)cc1,n,71,n,n,x,n
C[C@H](CO)N1C[C@H](C)[C@@H](CN(C)Cc2ccc(Oc3ccccc3)cc2)OCc2ccccc2-c2c(n(C)c3ccccc23)C1=O,n,89,x,x,n,x
O=C1NC(Cc2ccc(O)cc2)c2nc3cc(F)ccc3c(=O)n2-c2cc3ccccc3cc21 (stereo not drawn),n,66,n,n,u,n
Cc1cccc(NC(=O)c2ccc(S(=O)(=O)N3CC(C)OC(C)C3)cc2)n1 (stereo not drawn),n,n,n,n,n,56
Cc1nn(-c2ccc(Cl)cc2)c(=O)c2ccccc12,n,n,x,x,n,n
SMILES,GSIS activator,PAX8 inh HTS,C2C12 statin,miR-122 sensor,EWS-Fli block,HIV Env fusion
CC(C)NC(=O)Nc1ccc2c(c1)C(=O)N([C@H](C)CO)C[C@@H](C)[C@H](CN(C)CC1CC1)OCCCC[C@@H](C)O2,n,n,n,n,n,n
O=C(O)Cc1ccc(NS(=O)(=O)c2ccc3c(c2)OCCO3)cc1,129.6,n,n,n,n,n
C[C@@H]1CCCCO[C@H](CN(C)Cc2ccc(C(F)(F)F)cc2)[C@@H](C)CN([C@@H](C)CO)C(=O)c2cc(NS(=O)(=O)c3ccccc3)ccc2O1,n,88,x,n,n,n
C[C@@H]1CCCCO[C@@H](CN(C)S(=O)(=O)c2ccc(Cl)cc2)[C@H](C)CN([C@@H](C)CO)C(=O)c2cc(N(C)C)ccc2O1,n,79,n,n,n,n
C[C@@H]1CN([C@@H](C)CO)C(=O)c2cccc(NC(=O)Nc3ccccc3)c2O[C@@H]1CN(C)Cc1ccc2c(c1)OCO2,n,n,n,n,n,x
C[C@@H]1CCCCO[C@H](CN(C)S(=O)(=O)c2ccc(Cl)cc2)[C@@H](C)CN([C@@H](C)CO)C(=O)c2cc(NS(=O)(=O)c3ccc(F)cc3)ccc2O1,n,75,n,n,n,n
CN(C)C(=O)CCCc1nc(-c2ccc(Cl)cc2)no1,n,x,n,x,x,55.1
O=C(CN1C(=O)/C(=C\c2ccco2)SC1=S)Nc1ccc(O)cc1C(=O)O,n,n,96,n,x,n
CC[C@@]1(C(=O)OC)N[C@H](CN(C)C(C)=O)[C@@H]2C(=O)N(Cc3ccccc3)C(=O)[C@@H]21,n,n,n,x,n,n
CCS(=O)(=O)c1ncc(Cl)c(C(=O)Nc2ccc(C)cc2)n1,63,100,127,x,65,n
C[C@@H]1CCCCO[C@@H](CN(C)S(=O)(=O)c2ccc(F)cc2)[C@H](C)CN([C@@H](C)CO)C(=O)c2cc(NC(=O)Nc3ccc(F)cc3)ccc2O1,n,n,x,n,n,n
CC1CCN(CCc2nc3cc(NS(=O)(=O)c4ccc(F)cc4)ccc3n2C)CC1,n,n,x,n,x,n
Cc1noc(C)c1NC(=O)Nc1cccc2c1O[C@H](CN(C)CC1CC1)[C@H](C)CN([C@H](C)CO)C2=O,n,x,n,n,n,n
CCOc1cc(CNn2nnnc2N)ccc1OCC(=O)NC(C)(C)C,n,x,83.0,n,x,n
NC(=O)C1CCN(Cc2nc3cc(Cl)ccc3c(=O)[nH]2)CC1,x,x,102,n,x,x
